Screens as filed in PubChem.
CYP2C19 inhib – blockers of cytochrome P450 2C19 activity – biochemical, luminescence, ADME assay, primary screen; hit rate 21% among 96,000; CYP2C19 Supersomes, luciferin-H EGE luminescence, 30 min; inhibition, % at 5 µM;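 active means CYP2C19 inhibition above a set limit at 5 µM in the primary screen, cut at about 50% in these data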
Target sequence (P33261 whole entry, looked up): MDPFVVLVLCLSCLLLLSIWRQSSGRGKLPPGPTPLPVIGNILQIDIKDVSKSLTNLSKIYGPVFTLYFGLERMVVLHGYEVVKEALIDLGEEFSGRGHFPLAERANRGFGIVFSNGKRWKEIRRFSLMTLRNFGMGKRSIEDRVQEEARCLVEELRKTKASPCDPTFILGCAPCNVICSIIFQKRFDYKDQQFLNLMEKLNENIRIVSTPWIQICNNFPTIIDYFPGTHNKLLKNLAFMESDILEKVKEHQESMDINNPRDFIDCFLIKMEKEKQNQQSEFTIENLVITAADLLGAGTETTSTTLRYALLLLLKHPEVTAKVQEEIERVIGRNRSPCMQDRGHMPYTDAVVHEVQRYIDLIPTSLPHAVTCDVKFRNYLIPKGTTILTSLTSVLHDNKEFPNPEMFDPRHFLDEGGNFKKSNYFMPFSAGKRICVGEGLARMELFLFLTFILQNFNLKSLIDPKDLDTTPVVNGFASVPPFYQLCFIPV
PLAP act – PLAP enzyme activators, biochemical, luminescence, HTS. Alkaline phosphatase, placental type (Homo sapiens), P05187. purified PLAP enzyme, luminescent substrate read-out; hits give high values. activation fold at 20 µM. hit rate 1.2% among 96,000. AID 696, 2007; in the data active means activation fold above about 2
CYP2C19 activ – human CYP2C19 activators, primary screen, biochemical, luminescence; recombinant CYP2C19, luciferin-H EGE luminescence; hits give high values; 0 = fully inhibited enzyme, 1 = untreated enzyme; activation factor at 5 µM; 96,000 tested, under 10 active;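 active means activation factor of at least 2 at 5 µM in the primary screen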
CYP2C9 activ – human CYP2C9 activators, primary screen, biochemical, luminescence; Cytochrome P450 2C9 (Homo sapiens), P11712; hit rate 1.4% among 96,000; activation factor at 5 µM; recombinant CYP2C9, luciferin-H conversion; hits give high values; factor 1 = untreated enzyme, 0 = blocked;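 active means activation factor of 2 or more for CYP2C9 at a 5 µM dose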
CYP2C9 inhib – blockers of cytochrome P450 2C9 activity – biochemical, luminescence, ADME assay, primary screen | hit rate 20% among 96,000 | CYP2C9 Supersomes, luciferin-H conversion | P11712 | inhibition, % at 5 µM | AID 777, 2007;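 active means blocking of liver enzyme CYP2C9 beyond about 50% at 5 µM, limit read from the data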
Of the large screens only hits and unclear results are named; the others gave an inactive call. Only some compounds are listed: those with a hit (about 31% of all), similar ones and a draw of the others.

COc1ccc(CN2CCc3ccccc3C2)c(OC)c1OC	CYP2C19 inhib 61.2
O=C1C(=O)N(Cc2cccnc2)C(c2ccccn2)/C1=C(/O)c1ccc(Br)cc1 (stereo unspecified)	CYP2C9 inhib 86
O=C(Cn1c(=O)n(CCCC(=O)NC2CCCC2)c(=O)c2ccccc21)NCCC1=CCCCC1	CYP2C9 inhib 68.2
CCOc1ccc(S(=O)(=O)NC(C)(C)C)cc1-c1nc2c(C(C)(C)C)nn(C)c2c(=O)[nH]1	CYP2C9 inhib 66
O=S1(=O)NC(=NCc2ccccc2)c2ccccc21	CYP2C19 inhib 59.8
COc1cc(C(=O)OCC(=O)Nc2c(F)c(F)c(F)c(F)c2F)cc(OC)c1OC	CYP2C19 inhib 78.2
CCN(C1CCCCC1)S(=O)(=O)c1cn(C)c(=O)n(C)c1=O	none
COc1ccc(-n2c(C)cc(C(=O)Cn3c(NCCO)nc4ccccc43)c2C)cc1	CYP2C19 inhib 65, CYP2C9 inhib 63
OC(COc1ccc2c(c1)CCC2)CN1CCN(c2ccccc2F)CC1 (stereo unspecified)	CYP2C19 inhib 51
Cc1cccc(OCc2nc3ccccc3c(=O)n2N)c1	none
O=c1ccc(/C=C/c2ccccc2)nn1Cc1ccccc1	CYP2C9 inhib 64
C=CCN(CC=C)S(=O)(=O)c1ccc(NC(=S)NC(=O)Cc2ccc(OC)cc2)cc1	CYP2C9 inhib 72.3
Cc1cc2ccccn2c1C(=O)c1ccncc1	CYP2C19 inhib 98, CYP2C9 inhib 65
CC(C)CCn1nnnc1C(c1ccc(F)cc1)N1CCN(C(=O)c2ccco2)CC1 (stereo unspecified)	CYP2C19 inhib 63, CYP2C9 inhib 96
Cc1ccc2cc(C#N)c(N3CCCC3)nc2c1C	none
Cc1cc(Cl)ccc1Oc1ncc(CN2CCN(c3ccccc3)CC2)s1	none
Fc1ccc(CNC(=S)Nc2ccc(Cl)cc2)cc1	CYP2C19 inhib 84
CCOC(=O)c1[nH]nc(-c2c(O)cc(C)cc2O)c1-c1csc(C)n1	PLAP act 2.1
CC12CCC(C(=O)NCc3ccc4c(c3)OCO4)(OC1=O)C2(C)C (stereo unspecified)	CYP2C19 inhib 56
COc1cccc(NC(=O)CSc2nc3c(c(=O)n2C)SC(C)C3)c1 (stereo unspecified)	CYP2C19 inhib 93, CYP2C9 inhib 75
Clc1nc2sccn2c1/C=N/n1cnc2ccccc21	none
CCC(C)C(NC(=O)C1CCC(C)CC1)C(=O)Nc1cc(OC)ccc1OC (stereo unspecified)	CYP2C9 inhib 69
CCc1nc(N2CCC(C)CC2)c2oc3ccccc3c2n1	none
Cn1c(OCc2ccc3c(c2)OCO3)nc2c1c(=O)n(Cc1ccc(Cl)c(Cl)c1)c(=O)n2C	CYP2C9 inhib 80
Cc1cc(NC(=O)CSc2nnc(-c3c[nH]c4ccccc34)n2-c2ccc(Cl)cc2)no1	none
O=C(Nc1ncnc2c1CCC2)C12CC3CC(CC(C3)C1)C2	none
CCOC(=O)C1=C(C)OC(N)=C(C(=O)OCC)C1c1cccnc1 (stereo unspecified)	CYP2C19 inhib 92, CYP2C9 inhib 96
COc1ccc2c(CSc3nc4nc(C)cc(C)n4n3)cc(=O)oc2c1	CYP2C19 inhib 72, CYP2C9 inhib 85
CC1CN(CCc2ccccc2)c2nc3c(c(=O)[nH]c(=O)n3C)n2C1 (stereo unspecified)	CYP2C19 inhib 73.5, CYP2C9 inhib 56.6
Clc1ccc(CSc2nnc(-c3ccc4c(c3)OCO4)o2)cc1	CYP2C9 inhib 50
O=C(NC1CCCC1)C1CCCN(S(=O)(=O)c2cccc3cccnc23)C1 (stereo unspecified)	CYP2C9 activ 2.6
O=C(CN1CCN(Cc2ccccc2Cl)C1=O)NCc1ccco1	none
CCOC(=O)C1=C(c2ccccc2)OC(N)=C(C#N)C1C1CCCCC1 (stereo unspecified)	none
Cc1cccc(OCC(=O)Nc2cc(C)c(C)cc2O)c1	CYP2C19 inhib 56
COCCCNS(=O)(=O)c1ccc(S(=O)(=O)N2CCCC2)cc1	none
Cc1nc(P(=O)(c2ccccc2)c2ccccc2)c(N2CCOCC2)o1	none
CSCC[C@H](NC(=O)NCCC1=CCCCC1)C(=O)O	none
COc1ccc(C)cc1S(=O)(=O)Nc1ccc(F)cc1	CYP2C19 inhib 88, CYP2C9 inhib 72
O=C(NC1CCCC1)C1CC(=O)N(CCc2ccccc2)C1 (stereo unspecified)	none
COc1ccc(Cl)c(N2CCN(CCCNC(=O)Nc3ccc(C)cc3)CC2)c1	none
O=C(COc1ccc(S(=O)(=O)NC2CCCCC2)cc1)NCc1cccnc1	none
O=C(CCN1C(=O)C2CC=C(Cl)CC2C1=O)NCc1ccco1 (stereo unspecified)	none
C=C1Cn2c(nnc2-c2ccc(Cl)cc2)S1	none
CCCCn1c(CCn2nc(C)c(Br)c2C)n[nH]c1=S	CYP2C19 inhib 89.9, PLAP act 2.1
Cc1cc(S(=O)(=O)Nc2ccccc2C(=O)O)ccc1Cl	CYP2C9 inhib 74
CCOC(=O)N1CCN(c2c(N3CCN(c4cccc(C(F)(F)F)c4)CC3)c(=O)c2=O)CC1	none
Cc1ccc(-n2ncc3c(NCc4ccccn4)ncnc32)c(C)c1	PLAP act 2
O=S(=O)(c1ccc(Cl)c(C(F)(F)F)c1)N1CCN(CC(O)COCC2CCCO2)CC1 (stereo unspecified)	CYP2C9 activ 2
C=CCn1c(NCc2ccccc2)nc2ccccc21	none
C=CCNCc1cccn1-c1ccccc1	none
Cc1ccc(S(=O)(=O)NC2=C(N3CCN(Cc4ccccc4)CC3)C(=O)c3ccccc3C2=O)cc1	CYP2C9 inhib 63
CCOCCn1c(SCCc2ccccc2)nc2c1c(=O)[nH]c(=O)n2C	CYP2C9 inhib 74
Nc1ncnc2nc(N3CCN(C(=O)c4ccccc4)CC3)[nH]c12	none
Cc1[nH]nc2cn[nH]c12	none
O=C(NCc1cccs1)c1ccccc1C(=O)NCc1cccs1	none
CC(=O)c1cccc(NC(=O)Nc2cc3sccc3n2C)c1	none
COc1ccc(NC(=O)N(CCC(C)C)C(C)c2ccccn2)c(OC)c1 (stereo unspecified)	none
COc1ccc(CCNC(=O)C2CCN(c3ccc(N4CCOCC4)nn3)CC2)c(OC)c1	none
Cc1cccc(SCc2noc(C(=O)NC(C)C)c2C(=O)O)c1	CYP2C9 inhib 55
COC(=O)c1cc(C(=O)Nc2cc(C)ccn2)cc([N+](=O)[O-])c1	none
OCC1(CO)COC2(CCCC2)N1	none
